# Results reported in PubChem BioAssay (Tox21).
# Where “and” joins values, the source holds several entries; their conditions need not be identical. Equal entries are not always repeated. Results filed as inconclusive are left out. A number with no mark means an inactive call. Calls of active or inactive are those of the source. Calls follow the shape of the dose curve; as a rule, active = well fitted inhibition curve with a large enough effect in the repeat runs; inconclusive = weak or mixed curves; inactive = no such curve, though single readings can be large or run the other way.
# Molecular target: Cytochrome P450 2C9 (Homo sapiens) (UniProt P11712)
# Assay: Cytochrome P450 Family 2 Subfamily C Member 9 (CYP2C9) small molecule antagonists: luciferase reporter qHTS assay (AID 1671198); also: nearly all actives have a fitted effect of over 50% in size
# Conditions: P450-Glo CYP2C9 enzyme assay, luciferin luminescence; series mostly up to 115 µM; activity change, negative = inhibition: at the top concentration
# Procedure, shortened: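 P450-Glo proluciferin substrate with CYP2C9 enzyme; 10 min RT preincubation, then NADPH regeneration 1 h at 37C; luciferin detection reagent 20 min RT, luminescence in relative luminescence units.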
# % is scaled to controls: 0 for no effect and ±100 for the full control effect; potency is read from the fitted curve at half-maximal effect.
# Sequence of Cytochrome P450 2C9 (Homo sapiens) (P11712 whole entry, looked up): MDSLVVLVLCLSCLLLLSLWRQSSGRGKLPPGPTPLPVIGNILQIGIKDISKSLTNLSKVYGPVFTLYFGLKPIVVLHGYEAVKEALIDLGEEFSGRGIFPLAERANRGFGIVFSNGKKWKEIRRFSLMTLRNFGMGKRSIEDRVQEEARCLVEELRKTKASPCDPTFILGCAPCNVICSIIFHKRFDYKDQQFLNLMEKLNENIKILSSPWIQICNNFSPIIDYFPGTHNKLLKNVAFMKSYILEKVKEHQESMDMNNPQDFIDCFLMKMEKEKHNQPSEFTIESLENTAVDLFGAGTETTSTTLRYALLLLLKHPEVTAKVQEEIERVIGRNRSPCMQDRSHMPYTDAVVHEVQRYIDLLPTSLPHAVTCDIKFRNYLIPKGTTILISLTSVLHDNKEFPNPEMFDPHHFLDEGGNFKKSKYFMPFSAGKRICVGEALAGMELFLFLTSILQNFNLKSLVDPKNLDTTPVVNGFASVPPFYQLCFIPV
Structure (SMILES),Potency,"activity change, negative = inhibition"
CCOP(=S)(OCC)Oc1cc(C)nc(N(CC)CC)n1,11.2 µM (active),
Cc1ccc([N+](=O)[O-])[c]2c1[O][Hg]2,0.871 µM (active),
CC(=O)[O][Sn]([c]1ccccc1)([c]1ccccc1)[c]1ccccc1,0.894 µM (active),
C=C(C)C(=O)[O][Sn]([CH2]CCC)([CH2]CCC)[CH2]CCC,11.2 µM (active),
CNC(=O)/C=C(\C)OP(=O)(OC)OC,,-20%
CC(C)C(Nc1ccc(C(F)(F)F)cc1Cl)C(=O)OC(C#N)c1cccc(Oc2ccccc2)c1 (configuration not stated),6.38 µM (active),
N#Cc1ccc(N(CC(N)=O)CC(F)(F)F)cc1C(F)(F)F,35.6 µM (active),
O=C(O)CCCCCCNC1c2ccccc2CCc2ccccc21,,1.88% [at 53 µM]
C=CC(=O)[O][Sn]([CH2]CCC)([CH2]CCC)[CH2]CCC,12.6 µM (active),
NC(=O)C(Cl)Cl,,5.6%
Cc1cccc(Cc2cnc[nH]2)c1C,0.347 µM (active),
CCOP(=O)(OCC)Oc1cc(C)nc(C(C)C)n1,,-22.2%
OCC(Br)CBr (configuration not stated),,-9.22%
C=CC(=C)C,,-2.83%
CCn1cc[n+](C)c1 (tested in a mixture with another compound),,0.0368%
CC(=O)[O][Pb]([c]1ccccc1)([c]1ccccc1)[c]1ccccc1,3.17 µM (active),

Structure (SMILES),Potency,"activity change, negative = inhibition"
CCCCc1ccccc1,,-11.9%
CCNS(=O)(=O)C(F)(F)C(F)(F)C(F)(F)C(F)(F)C(F)(F)C(F)(F)C(F)(F)C(F)(F)F,1.52 µM (active),
Oc1ccc(Cl)c(Cl)c1,,15%
CC(C)=CCN1CC[C@@]2(C)c3cc(O)ccc3C[C@@H]1[C@@H]2C,,-1.32%
CC1CN1 (configuration not stated),,-17.3%
CC(C)c1c(CN(C)C(C)Cc2ccccc2)n(C)n(-c2ccccc2)c1=O (configuration not stated),4.36 µM (active),
Cc1nn(-c2cc(NS(C)(=O)=O)c(Cl)cc2Cl)c(=O)n1C(F)F,39.9 µM (active),
O=S1(=O)OCC2C(CO1)C1(Cl)C(Cl)=C(Cl)C2(Cl)C1(Cl)Cl (configuration not stated),15.9 µM (active),
C[C@]12C/C(=C/O)C(=O)C[C@@H]1CC[C@@H]1[C@@H]2CC[C@@]2(C)[C@H]1CC[C@]2(C)O,35.9 µM (active) and 27.5 µM (active),
[Cl][Hg][c]1ccccc1,3.99 µM (active),
CCCCCON=O,,1.07%
ClC(Cl)C(Cl)(Cl)Cl,,5.62%
COC(=O)/C=C(\C)OP(=O)(OC)OC,,-19%
CCCCC(CC)COC(=O)c1ccccc1C(=O)OCC(CC)CCCC (configuration not stated),9.47 µM (active),
CC1(C)[C@H](/C=C2\CCSC2=O)[C@@H]1C(=O)OCc1coc(Cc2ccccc2)c1,1.26 µM (active),
CCCN,,-17.5%
